Active and inactive are the calls of the source.
Tests used:
Albumin (Bos taurus) = Albumin (Bos taurus) (UniProt P02769); experiment: bovine serum albumin binders on microarray, profiling panel, artefact control for SMM control protein annotation, biochemical, small-molecule microarray, Alexa647 label, 635/667 nm fluorescence (AID 1118); conditions: BSA-A647 binding, fluorescence 635 nm, higher = more signal;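 note: score merges 667 nm emission intensity and signal-to-noise per printed compound spot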
[1] = small-molecule microarray binders of probe aXIP, primary screen, biochemical, NeuroSMM set, 635/667 nm fluorescence (AID 1119); conditions: higher = more signal, called active from +8 up or from −8 down;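 note: probe is the protein aXip251-270 applied at 1 µg/mL to compound-printed slides; binding of probe to printed compounds measured as 667 nm fluorescence plus signal to noise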
[2] = small-molecule binders of probe aNOTCH3, primary screen, biochemical, small-molecule microarray, 635/667 nm fluorescence (AID 1120); conditions: higher = more signal;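 note: probe is a biotin-tagged antibody raised against NOTCH3 rather than NOTCH3 protein; score merges spot fluorescence near 667 nm with spot signal to noise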
[3] = small-molecule binders of probe aNOTCH2, primary screen, biochemical, small-molecule microarray, 635/667 nm fluorescence (AID 1121); conditions: higher = more signal;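 note: score merges feature fluorescence read at 667 nm with its signal to noise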
[4] = biological target: Carbonic anhydrase 2 (Homo sapiens) (UniProt P00918); experiment: CAII small-molecule binders, profiling panel, biochemical, small-molecule microarray, Alexa647-labelled CAII (AID 1122); conditions: CAII-A647 binding fluorescence, higher = more signal
[5] = COS7 lysate on small-molecule microarray, probe aHis, 635 nm (AID 1123); conditions: COS7 cell lysate, fluorescence, higher = more signal;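 note: z-score combines 667nm fluorescence intensity with signal-to-noise per printed compound spot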
[6] = compound binding in COS7 lysate, probe aLAP1, primary screen, cell lysate, small-molecule microarray (AID 1124); conditions: probe aLAP1, fluorescence, higher = more signal;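 note: lysate comes from COS7 cells expressing LAP1 and is applied at 0.3 µg/mL; score merges spot fluorescence near 667 nm with signal-to-noise over triplicate slides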
Sam68 (KHDRBS1) = experiment: Sam68 small-molecule binders, primary screen, biochemical, small-molecule microarray, 635 nm fluorescence (AID 1125); conditions: small-molecule microarray binding, higher = more signal;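 note: score merges 667 nm channel intensity with signal to noise over triplicate slides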
[7] = system: Chordin-like protein 2 (CHRDL2); experiment: CHRDL2 small-molecule binders, primary screen, biochemical, small-molecule microarray, 635 nm fluorescence (AID 1126); conditions: small-molecule microarray binding, fluorescence 635 nm; higher = more signal;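 note: printed compound slides probed with Chrdl2 protein at 4 µg/mL for 1 h at 4 C; score merges 667 nm emission intensity with signal to noise over three replicate slides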
[8] = biological target: Concanavalin-A (Canavalia ensiformis) (UniProt P02866); experiment: ConA small-molecule binders, primary screen, artefact control for SMM control protein annotation, biochemical, small-molecule microarray, Alexa647 label, 635 nm (AID 1127); conditions: ConA-A647 binding fluorescence, higher = more signal;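 note: z combines 667 nm emission intensity with signal-to-noise across three replicate slides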
Concanavalin-A (Canavalia ensiformis), sequence (P02866 whole entry, looked up): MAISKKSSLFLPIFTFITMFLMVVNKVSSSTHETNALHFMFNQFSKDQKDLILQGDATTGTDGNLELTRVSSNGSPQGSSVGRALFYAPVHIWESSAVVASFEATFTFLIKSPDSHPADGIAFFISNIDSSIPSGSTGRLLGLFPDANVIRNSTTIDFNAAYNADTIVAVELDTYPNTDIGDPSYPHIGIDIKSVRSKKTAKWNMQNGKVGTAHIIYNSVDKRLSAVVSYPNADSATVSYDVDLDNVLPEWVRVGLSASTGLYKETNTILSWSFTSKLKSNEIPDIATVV

Albumin (Bos taurus), sequence (P02769 whole entry, looked up): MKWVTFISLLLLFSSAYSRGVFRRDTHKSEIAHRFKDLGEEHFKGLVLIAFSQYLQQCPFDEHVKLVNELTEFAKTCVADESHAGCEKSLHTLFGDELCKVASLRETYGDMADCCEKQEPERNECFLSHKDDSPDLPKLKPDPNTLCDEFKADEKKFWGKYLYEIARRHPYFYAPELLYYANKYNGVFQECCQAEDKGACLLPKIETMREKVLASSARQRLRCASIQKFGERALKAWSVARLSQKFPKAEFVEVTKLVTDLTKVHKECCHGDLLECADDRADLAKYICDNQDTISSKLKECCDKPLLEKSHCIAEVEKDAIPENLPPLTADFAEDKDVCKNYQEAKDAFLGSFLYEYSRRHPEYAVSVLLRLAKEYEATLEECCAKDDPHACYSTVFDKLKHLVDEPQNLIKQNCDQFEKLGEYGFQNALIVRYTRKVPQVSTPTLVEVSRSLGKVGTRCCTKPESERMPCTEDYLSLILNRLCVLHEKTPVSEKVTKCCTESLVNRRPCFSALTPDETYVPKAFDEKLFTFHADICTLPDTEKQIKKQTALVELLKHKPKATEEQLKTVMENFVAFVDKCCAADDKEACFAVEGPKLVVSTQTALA

Compound | composite z-score (Albumin (Bos taurus)) | composite Z-score [1] | composite z-score [2] | composite z-score [3] | composite z-score [4] | composite z-score [5] | composite z-score [6] | composite z-score (Sam68 (KHDRBS1)) | composite z-score [7] | composite z-score [8]
COc1ccc([Si](C)(C)[C@H]2[C@H](CC(=O)N3Cc4ccccc4C[C@H]3CO)O[C@@]3(C(=O)N(Cc4cccc(I)c4)c4ccccc43)[C@@H]2C)cc1 | -0.481 | 0.58 (inactive) | -0.0947 | -0.125 | 0.784 | -0.0845 | -0.361 | 0.418 | 1.54 | 0.891
COCCOC(=O)N1C(=O)[C@@]2(c3cc(C#CCC(C(=O)OC)C(=O)OC)ccc31)[C@H](c1ccccc1OCCO)N1[C@H](c3ccccc3)[C@H](c3ccccc3)OC(=O)[C@H]1[C@@H]2C(=O)Nc1nc2ccccc2s1 | 0.757 | 0.794 (inactive) | 0.261 | -0.0048 | 0.324 | 1.93 | 1.47 | 1.31 | 0.554 | 1.12
CCCNC(=O)[C@@]1(C)c2ccccc2C(=O)N(Cc2cc(F)cc(C(F)(F)F)c2)[C@H]1c1ccc(CO)cc1 | 0.695 | 0.373 (inactive) | -0.201 | -0.0569 | 0.587 | 2.24 | -0.337 | -0.0127 | -1.76 | -0.365
C=CC[C@]1(C(=O)O)N=C(c2ccc(OCCCO)cc2)O[C@H]1c1ccccc1CN=[N+]=[N-] | 0.659 | 0.168 (inactive) | -0.0447 | -0.157 | 0.876 | 1.23 | -0.201 | -0.103 | 0.0037 | 0.0681
CC(C)N1C(=O)c2ccccc2[C@](C)(C(=O)NC2CC2)[C@@H]1c1ccc(CO)cc1 | 0.375 | -0.116 (inactive) | -0.0557 | -0.171 | 0.665 | 1.41 | -0.141 | 0.424 | 0.172 | 0.699
O=C1O[C@H](c2ccccc2)[C@H](c2ccccc2)N2[C@H]1[C@@H](C(=O)NC[C@H](O)c1ccccc1)[C@]1(C(=O)Nc3ccc(C#CC4=CCCCC4)cc31)[C@H]2c1ccc(O)cc1 | 0.296 | -1.22 (inactive) | 0.0112 | -0.124 | 0.397 | 1.98 | 0.826 | 1.29 | 0.594 | 1.09
CN1C(=O)C2C=CC(C(O)c3ccccc3)N(NC(=O)OC(C)(C)C)C2C1=O (stereo not given) | 0.959 | 0.0333 (inactive) | 0.245 | -0.0722 | 0.722 | 2.05 | 0.23 | 1.01 | -0.33 | 0.442
COC(=O)[C@@]1(Cc2ccc(OC)cc2)[C@H]2c3cc(C(=O)N(C)C)n(Cc4ccc(OC)c(OC)c4)c3C[C@H]2CN1C(=O)c1ccccc1 | 0.857 | -0.327 (inactive) | 0.391 | 0.218 | 0.587 | 3.17 | 0.457 | 1.29 | -0.885 | 0.96
C=C[C@@H](C)[C@@H](OC(=O)Nc1ccc(OC)cc1)c1ccc(O)c2ccccc12 | 0.199 | 0.725 (inactive) | -0.155 | -0.183 | 0.283 | 0.516 | -0.0028 | 0.349 | 0.897 | 0.323
COCCOC(=O)N1C(=O)[C@@]2(c3cc(C#CC4(O)CCCCCC4)ccc31)[C@H](c1ccc(O)cc1)N1[C@H](c3ccccc3)[C@H](c3ccccc3)OC(=O)[C@H]1[C@@H]2C(=O)N1CCc2cc(OC)c(OC)cc2C1 | -0.189 | 0.131 (inactive) | -0.239 | -0.197 | 0.859 | 0.288 | 0.347 | 0.0544 | -0.861 | 0.3
CCCNC(=O)[C@@]1(c2ccc([N+](=O)[O-])cc2)CC(=O)N(CC23CC4CC(CC(C4)C2)C3)[C@@H]1c1ccc(CO)cc1I | 0.41 | 0.609 (inactive) | 0.216 | 0.126 | 0.118 | 1.33 | 0.137 | 0.974 | -0.366 | 0.519
COc1ccc([Si](C)(C)[C@@H]2[C@@H](CCO)O[C@]3(C(=O)N(Cc4cccc(N(C=O)c5ccccc5)c4)c4ccccc43)[C@H]2C)cc1 | 0.492 | 0.492 (inactive) | -0.0328 | -0.0876 | 0.457 | 0.46 | -0.206 | 1.32 | -0.179 | 1.1

Source: PubChem BioAssay
